Screens from PubChem BioAssay.
RORg inh – qHTS for inhibitors of ROR gamma transcriptional activity; Drosophila S2 Gal4-RORgamma UAS-luciferase reporter, 20 h; Potency, µM (series often up to 53.6 µM), most hits filed as inhibitors; actives 5.4% (n = 310,000); AID 2551, 2010; further: nearly all actives have a fitted effect of over 60% in size
Target sequence (P51450 whole entry, looked up, the tested form may be a part): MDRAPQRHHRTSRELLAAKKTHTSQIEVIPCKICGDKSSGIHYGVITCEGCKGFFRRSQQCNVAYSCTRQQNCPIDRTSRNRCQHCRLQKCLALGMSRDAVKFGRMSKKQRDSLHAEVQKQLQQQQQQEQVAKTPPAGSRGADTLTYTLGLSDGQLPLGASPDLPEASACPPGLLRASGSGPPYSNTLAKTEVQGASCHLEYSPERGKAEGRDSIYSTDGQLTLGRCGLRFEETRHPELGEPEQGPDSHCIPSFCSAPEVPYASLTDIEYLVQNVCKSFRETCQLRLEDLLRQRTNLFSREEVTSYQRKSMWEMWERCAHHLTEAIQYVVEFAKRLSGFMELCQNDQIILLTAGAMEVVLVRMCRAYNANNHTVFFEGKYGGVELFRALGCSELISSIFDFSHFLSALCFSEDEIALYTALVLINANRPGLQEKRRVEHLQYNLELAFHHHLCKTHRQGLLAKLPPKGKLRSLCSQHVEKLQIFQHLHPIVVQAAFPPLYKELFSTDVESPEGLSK
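Stably transfected Drosophila Schneider cells are the test system, with ROR gamma fused to Gal4 and luciferase under UAS control; luminescence is read after 20 hr of 700 uM copper sulfate induction at ambient temperature.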
Giardia killer – Small Molecules that selectively kill Giardia lamblia: qHTS | Giardia lamblia trophozoite viability | activity change, % at 7.66 µM, hits read low | actives 0.15% (n = 340,000); in the data active means activity change below about -80%; inconclusive means between about -30% and that limit;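 further: parasites exposed to compound for two days anaerobically before the ATP read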
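Giardia lamblia trophozoites (100 cells/well) were incubated with compounds for 48 h at 37 deg C under anaerobic conditions. Viability was read as ATP content by one-step luminescence after 15-30 min at room temperature.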
ELG1 repair inh – qHTS screen for small molecules that inhibit ELG1-dependent DNA repair in human embryonic kidney (HEK293T) cells expressing luciferase-tagged ELG1; Potency, µM (highest dose often 46.1 µM), most hits filed as inhibitors; AID 504467, 2011; actives 2.3% (n = 330,000); HEK293T ELG1-luciferase reporter, luminescence, 16 h; DNA damage induced by 5-fluorouridine; further: nearly all actives have a fitted effect of over 55% in size
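DMSO vehicle served as the neutral condition. Each well held 2,000 cells given 5-fluorouridine plus compound; after 16 hr at 37 °C/5% CO2, ONE-Glo was added and luciferase measured 30 min later.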
Gal4-VP16 FLuc – VP16 counterscreen qHTS for inhibitors of ROR gamma transcriptional activity; actives 3.5% (n = 310,000); Drosophila S2 Gal4-VP16 UAS-luciferase, luminescence, 20 h; Potency, µM (series often up to 53.6 µM), hits mostly inhibitors;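 further: Gal4-VP16 expression switched on by copper sulfate through the metallothionein promoter; nearly all actives have a fitted effect of over 50% in size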
BRCA1 expr up – qHTS Assay to Identify Small Molecule Activators of BRCA1 Expression; MCF7-BRCA1-FFLuc reporter, luminescence, 48 h; response scale: scaled: vehicle 0%, 10 µM genistein 100%; Potency, µM (highest dose often 46.1 µM), actives largely listed as activators; actives 1.1% (n = 380,000); further: nearly all actives have a fitted effect of over 80% in size
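Luminescence from a BRCA1-driven firefly luciferase in MCF7 cells was read after 48 h compound exposure at 37 C. Data normalized against DMSO and a 10microM genistein activation control, then curve-fitted across the titration.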
p53 reactivation – qHTS assay for re-activators of p53 using a Luc reporter | Potency, µM (top dose mostly 92.2 µM), most hits filed as activators | actives 0.063% (n = 320,000) | H1299 p53-A138V BP100-luciferase reporter, luminescence, 24 h; further: nearly all actives have a fitted effect of over 45% in size
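p53-null H1299 cells stably carrying temperature-sensitive p53-A138V and a BP100-luciferase reporter were pinned with compounds (4-point, 1:5 series) and held 24 hrs at 37 deg C. Luminescence was read 10 min after detection reagent.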
Each line names hits and unclear results; the compound was inactive in the other large screens. The list is not random: actives were taken first. Their share in the collection is about 7.6%. Unless noted, the call rests on the fitted dose curve; in most records, active means well fitted curve in the direction sought with a large enough effect; inconclusive means small, poorly fitted or top-dose-only effect, or another doubt; inactive means no such curve, though single readings can be large; an effect the other way counts as inactive or inconclusive.

CCC(C)n1c(C)nc2c(c1=O)c1nc3ccccc3nc1n2CCC1=CCCCC1 (stereo not given)	none
O=C(O)CCc1ccc(-c2ccccc2)o1	RORg inh inconclusive, ELG1 repair inh inconclusive, Gal4-VP16 FLuc inconclusive
Cc1noc(C(C)C)c1C(=O)Nc1ccc(-c2nnc3n2CCCCC3)cc1	none (no result: RORg inh, Gal4-VP16 FLuc)
CCC(=O)NC(=S)Nc1ccccc1C(=O)NC1CCCCC1	Gal4-VP16 FLuc inconclusive
COc1ccc(NC(=S)Nc2cccc(S(=O)(=O)N3CCCCC3)c2)cc1	RORg inh 17.8µM, Gal4-VP16 FLuc inconclusive
CCCNC(=O)c1c(N)n(-c2cccc(OC)c2)c2nc3ccccc3nc12	ELG1 repair inh 16µM
COc1ccc(CNS(=O)(=O)NCc2ccc(OC)c(OC)c2)cc1OC	ELG1 repair inh inconclusive
CCc1nnc(NC(=O)CN2CCN(Cc3cccc(F)c3)CC2)s1	none
CC1(C)CC(/C=C/c2ccccc2)=Nc2ccccc2N1	ELG1 repair inh inconclusive, p53 reactivation inconclusive
CC1CCCN(c2ccc(C(=O)Nc3nnc(C4CC4)s3)cc2[N+](=O)[O-])C1 (stereo not given)	RORg inh 12.6µM, Gal4-VP16 FLuc inconclusive
COc1ccc(NC(=O)CN(C)C(=O)c2cccc(S(=O)(=O)N3CC4(C)CC3CC(C)(C)C4)c2)cc1 (stereo not given)	none (no result: RORg inh, Gal4-VP16 FLuc)
CC1=NN(c2ccccc2C)C(=O)C1	none (no result: RORg inh, ELG1 repair inh, Gal4-VP16 FLuc, p53 reactivation)
CCCc1nc2ccc(NC(=O)c3ccco3)cc2c(=O)n1Cc1ccccc1Cl	RORg inh inconclusive, ELG1 repair inh 18µM
CCCCCn1cnc2c(=S)nc(N)[nH]c21	RORg inh inconclusive, Gal4-VP16 FLuc inconclusive
O=C(N/N=C/c1ccc2c(c1)OCO2)C1CC1	ELG1 repair inh inconclusive, BRCA1 expr up 7.9µM, p53 reactivation inconclusive
COc1ccccc1/C(C)=N/NC(=S)NCc1ccccc1	RORg inh 3.16µM, Gal4-VP16 FLuc 7.08µM
COc1ccc(S(=O)(=O)N(C)C)cc1NC(=O)COC(=O)C1CC1	none (no result: RORg inh, Gal4-VP16 FLuc)
Cc1ccsc1C1Nc2ccccc2C(=O)N1O (stereo not given)	RORg inh 16µM, Gal4-VP16 FLuc inconclusive
COc1ccc2c(c1)C1=C(CC2)C(c2ccc(C)cc2)NC(=S)N1 (stereo not given)	RORg inh 0.708µM, ELG1 repair inh inconclusive, Gal4-VP16 FLuc 2.82µM
CCOc1cc(-c2nnc(NC(=O)C3=COCCO3)o2)cc(OCC)c1OCC	none (no result: RORg inh, Gal4-VP16 FLuc)
CCC/C=N/NC(=O)c1cccc(Br)c1	RORg inh inconclusive, ELG1 repair inh inconclusive, p53 reactivation inconclusive
Cc1cc2nc(-c3ccc[nH]c3=O)[nH]c2cc1C	RORg inh 7.9µM, Giardia killer -94, ELG1 repair inh inconclusive, Gal4-VP16 FLuc 6.3µM
COc1ccccc1-n1c(-c2cc(-c3ccc(F)cc3)n[nH]2)n[nH]c1=S	RORg inh 7.9µM
Cc1ccc(NC(=S)N=Nc2c(O)n(C)c3ccc(S(=O)(=O)N4CCOCC4)cc23)cc1	RORg inh 0.71µM, Gal4-VP16 FLuc 1µM
COc1ccc(/C(N)=N/OC(=O)c2ccco2)cc1OC	ELG1 repair inh inconclusive, Gal4-VP16 FLuc inconclusive, BRCA1 expr up 7.94µM, p53 reactivation inconclusive
CCOc1ccccc1NC(=O)c1nc(S(=O)(=O)Cc2ccccc2)ncc1Cl	RORg inh 10µM, ELG1 repair inh inconclusive, Gal4-VP16 FLuc 4.47µM
COc1cc(/C=C/c2ccc3cccc(O)c3n2)cc(OC)c1OC	RORg inh inconclusive, ELG1 repair inh inconclusive, Gal4-VP16 FLuc inconclusive
CCOc1ccc(-n2c(-c3ccc(OC)cc3)c[n+]3c2CCCCC3)cc1	RORg inh 11µM, ELG1 repair inh inconclusive, Gal4-VP16 FLuc 2µM
CCC(C)c1ccc(NC(=O)c2cccnc2)cc1 (stereo not given)	ELG1 repair inh inconclusive, Gal4-VP16 FLuc inconclusive, BRCA1 expr up 3.5µM
CCC1CSC(Nc2ccc(C(=O)/C=C/c3ccc(OC)c(OC)c3)cc2)=N1 (stereo not given)	RORg inh inconclusive, ELG1 repair inh 21µM, Gal4-VP16 FLuc inconclusive
Brc1ccc2nc(C3CCCCC3)c(Cc3ccsc3)n2c1	none (no result: RORg inh, Giardia killer, ELG1 repair inh, Gal4-VP16 FLuc, p53 reactivation)
CCC(=O)Nc1ccccc1-c1nnn(CC(=O)N2c3ccccc3CC2C)n1 (stereo not given)	none
CC12CCC(C(=O)Nc3cccc(NC(=O)C45CCC(C)(C(=O)O4)C5(C)C)n3)(OC1=O)C2(C)C	none
CCCC1C(C#N)=C(N)Oc2n[nH]c(C(C)(C)C)c21 (stereo not given)	none (no result: Gal4-VP16 FLuc)
COCCN(C(=O)c1ccccc1F)c1nc(-c2ccc(OC)cc2)cs1	none
CCOC(=O)c1c(C)nc2c(c1-c1ccccc1)C(=O)CC(C)(C)C2	none
Cc1c(Cl)cccc1NC(=S)/C(=C(\[O-])c1ccc(Cl)s1)[n+]1ccccc1	RORg inh inconclusive, Gal4-VP16 FLuc 5.6µM
COc1ccc(S(=O)(=O)N2CCOC2CNC(=O)C(=O)NCCc2ccccc2)cc1 (stereo not given)	ELG1 repair inh 21µM
COc1ccc(/C=N/NC(=S)NC2CCS(=O)(=O)C2)cc1 (stereo not given)	RORg inh 7.1µM, Gal4-VP16 FLuc 4.5µM
C=CCNC(=S)N/N=C(\C)c1cccnc1	RORg inh 3.16µM, Gal4-VP16 FLuc 20µM
O=C(CSc1nnc(Cc2ccccc2)o1)c1ccccc1	ELG1 repair inh inconclusive
O=C(Nc1ccccc1)N(CCN1CCOCC1)Cc1cccc(Cl)c1	none
COc1cc(CNCc2ccccn2)ccc1OCc1ccc(Cl)c(Cl)c1	RORg inh inconclusive, ELG1 repair inh inconclusive, BRCA1 expr up 20µM
Cc1ccc(S(=O)(=O)Nc2ccc3c(c2)n(C)c(=O)n3C)cc1	ELG1 repair inh inconclusive, Gal4-VP16 FLuc inconclusive
Cc1nn2c(NCCCN(C)C)c3c(nc2c1-c1ccccc1)CCC3	RORg inh 11µM
CC(C)Oc1ccc(C(=O)OC(C)C(=O)Nc2nc(-c3cccc([N+](=O)[O-])c3)cs2)cc1 (stereo not given)	ELG1 repair inh 16µM
CC(=O)Nc1ccc(N2CCOCC2)c(S(=O)(=O)Nc2ccccc2Cl)c1	none (no result: RORg inh, Giardia killer, ELG1 repair inh, Gal4-VP16 FLuc, p53 reactivation)
CC(C)(C)c1ccc(/C=N/NC(=S)NC2CCCCC2)cc1	RORg inh 1.1µM, Gal4-VP16 FLuc 3.2µM, p53 reactivation inconclusive
OCC1CCCN(c2nc(CN3CCCCC3)nc3scc(-c4ccccc4)c23)C1 (stereo not given)	none
CCOC(=O)Nc1nnc(/C=C/c2ccc(OC)cc2)s1	ELG1 repair inh inconclusive
O=C(NN=Cc1ccc2c(c1)OCO2)c1ccccc1	BRCA1 expr up inconclusive (no result: RORg inh, ELG1 repair inh, Gal4-VP16 FLuc, p53 reactivation)
CC(=O)Nc1ccc(OCC(O)Cn2c(C)nc3ccccc32)cc1 (stereo not given)	RORg inh inconclusive, Gal4-VP16 FLuc 7.9µM
COc1ccc(N/C=C\C(=O)c2ccc3c(c2)OCO3)cc1	RORg inh inconclusive, ELG1 repair inh inconclusive, Gal4-VP16 FLuc inconclusive, p53 reactivation inconclusive
